AMA1-RON2 inh: inhibitors of Plasmodium falciparum AMA1-RON2 interaction; AlphaScreen AMA1-biotinylated RON2 peptide binding; Potency, µM (doses to about 58.2 µM), for the others: top-dose activity change, negative = inhibition, actives largely listed as inhibitors; 360,000 tested, 0.2% active; active = well fitted inhibition curve with a large enough effect; inconclusive = small, poorly fitted or top-dose-only effect; inactive = no such curve, though single readings can be large or run the other way;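 note: potency is the fitted concentration of half-maximal effect; 0% = vehicle wells and -100% = peptide control; nearly all actives have a fitted effect of over 45% in size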
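AMA1 (3D7) with his tag at 25 nM final met compounds first, then biotinylated RON2 peptide at 25 nM; detection used donor plus acceptor beads, 10 µg/mL apiece, read by AlphaScreen after 30 min at room temperature.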
NS1 function inh: blocks influenza NS1 protein function; Potency, µM (series often up to 46.1 µM), for inactives: top-dose activity, positive = more growth; 270,000 tested, 0.4% active; note: potency is the fitted concentration of half-maximal effect; actives are rising curves; nearly all actives have a fitted effect of over 50% in size
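Compounds were scored for reversing the slow growth caused by influenza A NS1 in S. cerevisiae, measured by optical density at 600 nm. Assay medium contained 2% galactose at pH 6.0; NS1-free yeast of the same strain were the positive control.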
SARS PLpro yeast-1: inhibitors of SARS-CoV papain-like protease in yeast | S. cerevisiae expressing SARS-CoV PLpro, growth rescue | Potency, µM (titrated, usually from 32.9 µM), inactives show top-dose activity, positive = growth rescue, hits mostly activators | 330,000 tested, 0.19% active | AID 485353; note: potency is the fitted concentration of half-maximal effect; 0% is about no effect; nearly all actives have a fitted effect of over 55% in size
Flu NS1 inh: validation of influenza NS1 protein function inhibitors; shares compounds with NS1 function inh; influenza NS1 function cell assay, 15-point titration; activity change, negative = inhibition, % at 32.9 µM; 1,400 tested, under 10 active; note: 0% is about no effect
SARS PLpro yeast-2: Rescues yeast growth by inhibiting SARS-CoV PLpro; yeast expressing SARS-CoV PLpro, growth phenotype rescue; 1,000 tested, 19% active; AID 652038; calls only; shares compounds with SARS PLpro yeast-1; call rule not given here
An asterisk follows results filed as active; [ ] = remark or other dose. An excerpt weighted towards active compounds, which were near 0.65% of everything screened. Unless noted, calls come from the whole dose curve.

`CCCCN1CNC(=S)N(Cc2ccccc2)C1` gave AMA1-RON2 inh -9.1%, NS1 function inh 5.4%, SARS PLpro yeast-1 inconclusive and SARS PLpro yeast-2 inactive.
CCCCCCOC(=O)C(C#N)c1nc2ccccc2nc1N1CCN(C)CC1 (configuration not stated) was read as AMA1-RON2 inh -14.7%, NS1 function inh -35.7%, SARS PLpro yeast-1 inconclusive and SARS PLpro yeast-2 inactive.
Screening O=C1OC(COCC#Cc2ccccc2)CN1c1ccccc1 (configuration not stated) returned AMA1-RON2 inh 14.2%.
Screening COC(CN(C)C(=O)c1cn(C)c2ccc(S(=O)(=O)N(C)C3CCCCC3)cc2c1=O)OC returned AMA1-RON2 inh -10.6%, NS1 function inh 4.3% and SARS PLpro yeast-1 4.8%.
For O=c1c(Cc2ccccc2)c(O)ccn1Cc1ccco1 the results were AMA1-RON2 inh 3.8%, NS1 function inh 6.3% and SARS PLpro yeast-1 1.1%.
COc1cccc(C(C)NC(=O)Nc2cc(Cl)ccc2OC)c1 (configuration not stated) was read as AMA1-RON2 inh 9.0%, NS1 function inh 3.1% and SARS PLpro yeast-1 -0.4%.
For CC(C)[C@@]1(NC(=O)[C@@H]2C[C@@H]3c4cccc5[nH]cc(c45)C[C@H]3N(C)C2)O[C@@]2(O)[C@@H]3CCCN3C(=O)[C@H](Cc3ccccc3)N2C1=O the results were AMA1-RON2 inh 0.0%, NS1 function inh -0.7% and SARS PLpro yeast-1 -3.8%.
For COc1ccccc1CNC(=O)COC(=O)CSc1ccc(F)cc1 the results were AMA1-RON2 inh -7.0% and SARS PLpro yeast-1 0.3%.
COc1cccc(C(C)NC(=O)Nc2cccc(C(F)(F)F)c2)c1 (configuration not stated) was read as AMA1-RON2 inh -11.0%, NS1 function inh inconclusive, SARS PLpro yeast-1 -6.9% and Flu NS1 inh inconclusive.
CCc1nc2ccc(C(=O)NCc3ccc(OC)cc3)cn2c1N(CC)CCN(C)C was read as AMA1-RON2 inh 20.9%.
Oc1ccc2ccccc2c1CNc1ccccc1 was read as AMA1-RON2 inh 21.2%.
`COc1cc(C=C(c2nc3ccccc3s2)c2nc3ccccc3s2)ccc1O` gave AMA1-RON2 inh -47.3%, NS1 function inh 10.2% and SARS PLpro yeast-1 -19.7%.
Cc1cc(C)cc(C(=O)N(c2ccccn2)C(C)c2ccco2)c1 (configuration not stated) was read as AMA1-RON2 inh 6.4%, NS1 function inh 0.3%, SARS PLpro yeast-1 inconclusive and SARS PLpro yeast-2 inactive.
Cn1c(=O)c2[nH]c(CS(=O)(=O)Cc3nc4c([nH]3)c(=O)n(C)c(=O)n4C)nc2n(C)c1=O was read as NS1 function inh -2.8%.
Screening Cc1c(NC(=O)CSc2ccc(Cl)cc2)c(=O)n(-c2ccccc2)n1C returned AMA1-RON2 inh 14.5% and SARS PLpro yeast-1 -1.1%.
Cc1cc(=O)[nH]c(N/N=C/c2c(O)n(-c3ccccc3)c(=O)c3ccccc23)n1 was read as AMA1-RON2 inh 38.9%, NS1 function inh 10µM*, SARS PLpro yeast-1 inconclusive, Flu NS1 inh -1.9 and SARS PLpro yeast-2 inactive.
CCOC(=O)c1ccc(-n2c(O)c(/C=N/NC(=O)C3COc4ccccc4O3)c3ccccc3c2=O)cc1 (configuration not stated) was read as AMA1-RON2 inh 85.8%, NS1 function inh 8.91µM*, SARS PLpro yeast-1 4.47µM*, Flu NS1 inh -2.8 and SARS PLpro yeast-2 inactive.
COc1cc2nc(-c3ccccc3C)oc(=O)c2cc1OC was read as AMA1-RON2 inh 21.8%, NS1 function inh 0.0% and SARS PLpro yeast-1 -4.0%.
Cc1c(N/N=C(\C#N)C(=O)c2ccc(Cl)cc2)c(=O)n(-c2ccccc2)n1C was read as AMA1-RON2 inh 1.6%, NS1 function inh inconclusive, SARS PLpro yeast-1 12.6µM*, Flu NS1 inh inconclusive and SARS PLpro yeast-2 inactive.
Cc1ccc(NC(=S)/N=C(\N)Nc2nc(C)c3ccccc3n2)cc1C was read as AMA1-RON2 inh 6.5%[2.32 µM], NS1 function inh 11.2µM*, SARS PLpro yeast-1 10µM*, Flu NS1 inh -24.3 and SARS PLpro yeast-2 active.
`CC(C)c1cccc(O)c(=O)c1` gave AMA1-RON2 inh 81.9%, NS1 function inh -45.4%, SARS PLpro yeast-1 inconclusive and SARS PLpro yeast-2 inactive.
For COc1cccc(NC(=O)COC(=O)CNS(=O)(=O)c2c(F)cccc2F)c1 the results were AMA1-RON2 inh -11.1%, NS1 function inh 4.8%, SARS PLpro yeast-1 inconclusive and SARS PLpro yeast-2 inactive.
For COc1ccc(N(Cc2cc3cccc(C)c3[nH]c2=O)C(=O)C2CCCO2)cc1 (configuration not stated) the results were AMA1-RON2 inh -6.6%, NS1 function inh 0.2% and SARS PLpro yeast-1 -0.1%.
Cc1nnc2n(-c3ccc(Cl)cc3)c(=O)c3c4c(sc3n12)CN(C)CC4 was read as NS1 function inh -0.3% and SARS PLpro yeast-1 -6.3%.
COc1ccc(N2C(=O)C3CCCN3C2=S)cc1 (configuration not stated) was read as AMA1-RON2 inh inconclusive, NS1 function inh -6.7% and SARS PLpro yeast-1 -3.4%.
COc1ccc(S(=O)(=O)NCCN2CCOCC2)c2ccccc12 was read as AMA1-RON2 inh -5.0%, NS1 function inh 7.4%, SARS PLpro yeast-1 20µM* and SARS PLpro yeast-2 inactive.
For Cc1cccc(C)c1NC(=S)NN1CCN(C)CC1 the results were AMA1-RON2 inh 8.8%, NS1 function inh -4.7%, SARS PLpro yeast-1 inconclusive and SARS PLpro yeast-2 active.
`O=C(NC(Cc1cn(Cc2ccccc2)cn1)C(=O)O)OCC1c2ccccc2-c2ccccc21` (configuration not stated) gave AMA1-RON2 inh 155.2%.
Cc1cccc(C(=O)N(c2ccccn2)C(C)c2ccco2)c1 (configuration not stated) was read as AMA1-RON2 inh -4.0% and SARS PLpro yeast-1 -0.1%.
For Cc1ccc(-n2ncc3c(=O)n(CC(=O)N4CCN(C(=O)c5ccco5)CC4)cnc32)cc1 the results were AMA1-RON2 inh 1.5% and SARS PLpro yeast-1 -4.2%.
Screening CN(Cc1ccccc1)C(=O)c1ccc(NC(=O)c2ccccc2)cc1 returned AMA1-RON2 inh 20.9%, NS1 function inh -11.1% and SARS PLpro yeast-1 0.5%.
For Fc1cccc(/C=N/Nc2nncc3ccccc23)c1 the results were AMA1-RON2 inh -3.8%, NS1 function inh -8.0% and SARS PLpro yeast-1 -6.7%.
For COc1cc(/C=C/C(=O)O)ccc1OS(=O)(=O)c1cc(C)ccc1C the results were AMA1-RON2 inh -2.3% and SARS PLpro yeast-1 -0.8%.
For O=C(CN(Cc1ccccc1)S(=O)(=O)c1ccc2c(c1)OCCO2)N/N=C/c1ccc(F)cc1 the results were AMA1-RON2 inh -6.4%, NS1 function inh 24.5% and SARS PLpro yeast-1 -4.7%.
COc1ccc(OC)c(-c2c3cc(O)c(=O)cc-3oc3cc(O)c(O)cc23)c1 was read as AMA1-RON2 inh 2µM*, NS1 function inh inconclusive, SARS PLpro yeast-1 inconclusive and SARS PLpro yeast-2 active.
COc1ccc(-c2cc(N3C(=O)Nc4ccccc4N3O)n[nH]2)cc1 was read as AMA1-RON2 inh 10.3%, NS1 function inh 6.6%, SARS PLpro yeast-1 11.2µM* and SARS PLpro yeast-2 inactive.
`Cc1ccc2nc(-c3ccccc3)cn2c1` gave AMA1-RON2 inh 8.7%, NS1 function inh -45.3% and SARS PLpro yeast-1 -22.6%.
CCOc1ccc(S(=O)(=O)NCCC(=O)NCCOc2ccccc2)cc1 was read as AMA1-RON2 inh 0.9%, SARS PLpro yeast-1 inconclusive and SARS PLpro yeast-2 inactive.
